# Tests used:
# Experiment in all cases: SPOT peptide array binding signal intensity (averaged, normalized) (arbitrary units (background-subtracted, floor 0; scale differs between SH3 domains)); higher = stronger binding of the SH3 domain to the peptide
# CaNbp2 = molecular target: CaNbp2
# How it was run: (§1)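 SH3 domains from four yeast species were expressed as GST fusions in E. coli BL21(DE3) and purified on glutathione Sepharose. Each was incubated at 10 μg/ml overnight at 4°C in TBS-based blocking buffer on cellulose membranes bearing synthetic 15-mer peptides, in which serines replaced cysteines. Bound protein was detected with anti-GST antibody, an HRP anti-mouse secondary and luminol, then imaged and quantified with Genespotter. The binding signal is the normalized, background-subtracted spot intensity averaged over replicates, in arbitrary units that are not the same from one domain to another.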
# CaRvs167 = molecular target: CaRvs167
# How it was run: as §1
# CaRvs167-3 = molecular target: CaRvs167-3
# How it was run: as §1
# CaSho1 = molecular target: CaSho1
# How it was run: as §1
# CaSla1-D1-D2 = molecular target: CaSla1-D1-D2
# How it was run: as §1
# CaSla1-D3 = molecular target: CaSla1-D3
# How it was run: as §1
# ScAbp1 = molecular target: ScAbp1
# How it was run: as §1
# ScBbc1 = molecular target: ScBbc1
# How it was run: as §1
# ScBem1-D1 = molecular target: ScBem1-D1
# How it was run: as §1
# ScBzz1-D1 = molecular target: ScBzz1-D1
# How it was run: as §1
# ScBzz1-D2 = molecular target: ScBzz1-D2
# How it was run: as §1
# ScCyk3 = molecular target: ScCyk3
# How it was run: as §1
# ScFus1 = molecular target: ScFus1
# How it was run: as §1
# ScHof1 = molecular target: ScHof1
# How it was run: as §1
# ScHse1 = molecular target: ScHse1
# How it was run: as §1
# ScLsb1 = molecular target: ScLsb1
# How it was run: as §1
# ScLsb2 = molecular target: ScLsb2
# How it was run: as §1
# ScLsb3 = molecular target: ScLsb3
# How it was run: as §1
# ScLsb4 = molecular target: ScLsb4
# How it was run: as §1
# ScMyo3 = molecular target: ScMyo3
# How it was run: as §1
# ScMyo5 = molecular target: ScMyo5
# How it was run: as §1
# ScNbp2 = molecular target: ScNbp2
# How it was run: as §1
# ScPex13 = molecular target: ScPex13
# How it was run: as §1
# ScRvs167 = molecular target: ScRvs167
# How it was run: as §1
# ScSho1 = molecular target: ScSho1
# How it was run: as §1
# ScSla1-D1-D2 = molecular target: ScSla1-D1-D2
# How it was run: as §1
# ScSla1-D3 = molecular target: ScSla1-D3
# How it was run: as §1
# SpAbp1-D1 = molecular target: SpAbp1-D1
# How it was run: as §1
# SpBbc1 = molecular target: SpBbc1
# How it was run: as §1
# SpBzz1-D1 = molecular target: SpBzz1-D1
# How it was run: as §1
# SpBzz1-D2 = molecular target: SpBzz1-D2
# How it was run: as §1
# SpCyk3 = molecular target: SpCyk3
# How it was run: as §1
# SpHof1 = molecular target: SpHof1
# How it was run: as §1
# SpHof1-2 = molecular target: SpHof1-2
# How it was run: as §1
# SpHof1-3 = molecular target: SpHof1-3
# How it was run: as §1
# SpHse1 = molecular target: SpHse1
# How it was run: as §1
# SpLsb1 = molecular target: SpLsb1
# How it was run: as §1
# SpLsb4 = molecular target: SpLsb4
# How it was run: as §1
# SpMyo1 = molecular target: SpMyo1
# How it was run: as §1
# SpNbp2 = molecular target: SpNbp2
# How it was run: as §1
# SpPex13 = molecular target: SpPex13
# How it was run: as §1
# SpRvs167 = molecular target: SpRvs167
# How it was run: as §1
# SpSla1-D1-D2 = molecular target: SpSla1-D1-D2
# How it was run: as §1
# SpSla1-D3 = molecular target: SpSla1-D3
# How it was run: as §1
# AgAbp1 = molecular target: AgAbp1
# How it was run: as §1
# AgBbc1 = molecular target: AgBbc1
# How it was run: as §1
# AgBem1-D1 = molecular target: AgBem1-D1
# How it was run: as §1
# AgBzz1-D1 = molecular target: AgBzz1-D1
# How it was run: as §1
# AgBzz1-D2 = molecular target: AgBzz1-D2
# How it was run: as §1
# AgCyk3 = molecular target: AgCyk3
# How it was run: as §1
# AgFus1 = molecular target: AgFus1
# How it was run: as §1
# AgHof1 = molecular target: AgHof1
# How it was run: as §1
# AgHse1 = molecular target: AgHse1
# How it was run: as §1
# AgLsb1 = molecular target: AgLsb1
# How it was run: as §1
# AgLsb4 = molecular target: AgLsb4
# How it was run: as §1
# AgMyo5 = molecular target: AgMyo5
# How it was run: as §1
# AgNbp2 = molecular target: AgNbp2
# How it was run: as §1
# AgRvs167 = molecular target: AgRvs167
# How it was run: as §1
# AgSho1 = molecular target: AgSho1
# How it was run: as §1
# AgSla1-D1-D2 = molecular target: AgSla1-D1-D2
# How it was run: as §1
# AgSla1-D3 = molecular target: AgSla1-D3
# How it was run: as §1
# CaAbp1-D1 = molecular target: CaAbp1-D1
# How it was run: as §1
# CaAbp1-D2 = molecular target: CaAbp1-D2
# How it was run: as §1
# CaBbc1 = molecular target: CaBbc1
# How it was run: as §1
# CaBem1-D1 = molecular target: CaBem1-D1
# How it was run: as §1
# CaBzz1-D1 = molecular target: CaBzz1-D1
# How it was run: as §1
# CaBzz1-D2 = molecular target: CaBzz1-D2
# How it was run: as §1
# CaCyk3 = molecular target: CaCyk3
# How it was run: as §1
# CaFus1 = molecular target: CaFus1
# How it was run: as §1
# CaHof1 = molecular target: CaHof1
# How it was run: as §1
# CaHse1 = molecular target: CaHse1
# How it was run: as §1
# CaLsb1 = molecular target: CaLsb1
# How it was run: as §1
# CaLsb4 = molecular target: CaLsb4
# How it was run: as §1
# CaMyo5 = molecular target: CaMyo5
# How it was run: as §1
binder,measurement,setting,value
NAGIRPKFILALNDE,SPOT peptide array binding signal intensity,CaNbp2,122
same,SPOT peptide array binding signal intensity,CaRvs167,1.17
same,SPOT peptide array binding signal intensity,CaRvs167-3,17
same,SPOT peptide array binding signal intensity,CaSho1,222
same,SPOT peptide array binding signal intensity,CaSla1-D1-D2,≤ 0
same,SPOT peptide array binding signal intensity,CaSla1-D3,10.8
same,SPOT peptide array binding signal intensity,ScAbp1,≤ 0
same,SPOT peptide array binding signal intensity,ScBbc1,≤ 0
same,SPOT peptide array binding signal intensity,ScBem1-D1,1
same,SPOT peptide array binding signal intensity,ScBzz1-D1,43
same,SPOT peptide array binding signal intensity,ScBzz1-D2,19
same,SPOT peptide array binding signal intensity,ScCyk3,54.5
same,SPOT peptide array binding signal intensity,ScFus1,159
same,SPOT peptide array binding signal intensity,ScHof1,≤ 0
same,SPOT peptide array binding signal intensity,ScHse1,628
same,SPOT peptide array binding signal intensity,ScLsb1,1.5
same,SPOT peptide array binding signal intensity,ScLsb2,≤ 0
same,SPOT peptide array binding signal intensity,ScLsb3,≤ 0
same,SPOT peptide array binding signal intensity,ScLsb4,≤ 0
same,SPOT peptide array binding signal intensity,ScMyo3,2.5
same,SPOT peptide array binding signal intensity,ScMyo5,≤ 0
same,SPOT peptide array binding signal intensity,ScNbp2,23.5
same,SPOT peptide array binding signal intensity,ScPex13,≤ 0
same,SPOT peptide array binding signal intensity,ScRvs167,≤ 0
same,SPOT peptide array binding signal intensity,ScSho1,158
same,SPOT peptide array binding signal intensity,ScSla1-D1-D2,≤ 0
same,SPOT peptide array binding signal intensity,ScSla1-D3,6.5
same,SPOT peptide array binding signal intensity,SpAbp1-D1,≤ 0
same,SPOT peptide array binding signal intensity,SpBbc1,4
same,SPOT peptide array binding signal intensity,SpBzz1-D1,201
same,SPOT peptide array binding signal intensity,SpBzz1-D2,≤ 0
same,SPOT peptide array binding signal intensity,SpCyk3,2
same,SPOT peptide array binding signal intensity,SpHof1,28.8
same,SPOT peptide array binding signal intensity,SpHof1-2,19
same,SPOT peptide array binding signal intensity,SpHof1-3,214
same,SPOT peptide array binding signal intensity,SpHse1,481
same,SPOT peptide array binding signal intensity,SpLsb1,≤ 0
same,SPOT peptide array binding signal intensity,SpLsb4,≤ 0
same,SPOT peptide array binding signal intensity,SpMyo1,≤ 0
same,SPOT peptide array binding signal intensity,SpNbp2,16.5
same,SPOT peptide array binding signal intensity,SpPex13,4
same,SPOT peptide array binding signal intensity,SpRvs167,3.5
same,SPOT peptide array binding signal intensity,SpSla1-D1-D2,4
same,SPOT peptide array binding signal intensity,SpSla1-D3,≤ 0
GERSRPLVISILSSA,SPOT peptide array binding signal intensity,AgAbp1,≤ 0
same,SPOT peptide array binding signal intensity,AgBbc1,14.8
same,SPOT peptide array binding signal intensity,AgBem1-D1,73
same,SPOT peptide array binding signal intensity,AgBzz1-D1,90
same,SPOT peptide array binding signal intensity,AgBzz1-D2,106
same,SPOT peptide array binding signal intensity,AgCyk3,14
same,SPOT peptide array binding signal intensity,AgFus1,1940
same,SPOT peptide array binding signal intensity,AgHof1,14.8
same,SPOT peptide array binding signal intensity,AgHse1,106
same,SPOT peptide array binding signal intensity,AgLsb1,≤ 0
same,SPOT peptide array binding signal intensity,AgLsb4,262
same,SPOT peptide array binding signal intensity,AgMyo5,≤ 0
same,SPOT peptide array binding signal intensity,AgNbp2,25
same,SPOT peptide array binding signal intensity,AgRvs167,3.67
same,SPOT peptide array binding signal intensity,AgSho1,120
same,SPOT peptide array binding signal intensity,AgSla1-D1-D2,11
same,SPOT peptide array binding signal intensity,AgSla1-D3,5
same,SPOT peptide array binding signal intensity,CaAbp1-D1,43
same,SPOT peptide array binding signal intensity,CaAbp1-D2,2
same,SPOT peptide array binding signal intensity,CaBbc1,55.2
same,SPOT peptide array binding signal intensity,CaBem1-D1,28.5
same,SPOT peptide array binding signal intensity,CaBzz1-D1,268
same,SPOT peptide array binding signal intensity,CaBzz1-D2,175
same,SPOT peptide array binding signal intensity,CaCyk3,37
same,SPOT peptide array binding signal intensity,CaFus1,3880
same,SPOT peptide array binding signal intensity,CaHof1,≤ 0
same,SPOT peptide array binding signal intensity,CaHse1,10.5
same,SPOT peptide array binding signal intensity,CaLsb1,0.5
same,SPOT peptide array binding signal intensity,CaLsb4,≤ 0
same,SPOT peptide array binding signal intensity,CaMyo5,24
same,SPOT peptide array binding signal intensity,CaNbp2,171
same,SPOT peptide array binding signal intensity,CaRvs167,45.8
same,SPOT peptide array binding signal intensity,CaRvs167-3,538
same,SPOT peptide array binding signal intensity,CaSho1,497
same,SPOT peptide array binding signal intensity,CaSla1-D1-D2,11
same,SPOT peptide array binding signal intensity,CaSla1-D3,170
same,SPOT peptide array binding signal intensity,ScAbp1,3
same,SPOT peptide array binding signal intensity,ScBbc1,4
same,SPOT peptide array binding signal intensity,ScBem1-D1,9
same,SPOT peptide array binding signal intensity,ScBzz1-D1,97
same,SPOT peptide array binding signal intensity,ScBzz1-D2,619
same,SPOT peptide array binding signal intensity,ScCyk3,121
same,SPOT peptide array binding signal intensity,ScFus1,3300
same,SPOT peptide array binding signal intensity,ScHof1,≤ 0
same,SPOT peptide array binding signal intensity,ScHse1,500
same,SPOT peptide array binding signal intensity,ScLsb1,≤ 0
same,SPOT peptide array binding signal intensity,ScLsb2,≤ 0
same,SPOT peptide array binding signal intensity,ScLsb3,6.5
same,SPOT peptide array binding signal intensity,ScLsb4,7
same,SPOT peptide array binding signal intensity,ScMyo3,≤ 0
same,SPOT peptide array binding signal intensity,ScMyo5,1
same,SPOT peptide array binding signal intensity,ScNbp2,71.5
same,SPOT peptide array binding signal intensity,ScPex13,19.8
same,SPOT peptide array binding signal intensity,ScRvs167,6
same,SPOT peptide array binding signal intensity,ScSho1,910
same,SPOT peptide array binding signal intensity,ScSla1-D1-D2,8
same,SPOT peptide array binding signal intensity,ScSla1-D3,22
same,SPOT peptide array binding signal intensity,SpAbp1-D1,≤ 0
same,SPOT peptide array binding signal intensity,SpBbc1,18
same,SPOT peptide array binding signal intensity,SpBzz1-D1,314
same,SPOT peptide array binding signal intensity,SpBzz1-D2,0.75
same,SPOT peptide array binding signal intensity,SpCyk3,26.5
same,SPOT peptide array binding signal intensity,SpHof1,146
same,SPOT peptide array binding signal intensity,SpHof1-2,12.2
same,SPOT peptide array binding signal intensity,SpHof1-3,113
same,SPOT peptide array binding signal intensity,SpHse1,482
same,SPOT peptide array binding signal intensity,SpLsb1,≤ 0
same,SPOT peptide array binding signal intensity,SpLsb4,9
same,SPOT peptide array binding signal intensity,SpMyo1,6
same,SPOT peptide array binding signal intensity,SpNbp2,146
same,SPOT peptide array binding signal intensity,SpPex13,28
same,SPOT peptide array binding signal intensity,SpRvs167,0.333
same,SPOT peptide array binding signal intensity,SpSla1-D1-D2,≤ 0
same,SPOT peptide array binding signal intensity,SpSla1-D3,11

# Source: the supplement of paper PMC4466140
